# Screen size: about 69,000 compounds; about 1,000 (1.4%) showed an effect of 50% or more. The sample as a whole holds a higher share of strong results than the screen did.
# System: Leishmania donovani
# Assay: Leishmania intramacrophage assay
# Format: functional, organism-based
# Set-up: scale not given: in the data most compounds retested in dose-response had high values
structure (smiles),measurement,setting,value
CCc1c(C)[nH]c(C2(N)CCCC2)nc1=O.Cl,Percent Effect,"30.3 µM, […]",9.424%
O=C(N1CCOCC1)[C@@]12CCO[C@@H]1CCN(Cc1ccncc1)C2.O=C(O)C(F)(F)F.O=C(O)C(F)(F)F,Percent Effect,"30.3 µM, […]",2.48%
O=C(O)C(F)(F)F.O=C(O)C(F)(F)F.O=C(O)C(F)(F)F.O=C1C[C@@H]2[C@H](CCN2Cc2ccccn2)N1Cc1ccncc1,Percent Effect,"30.3 µM, […]",27.44%
Fc1ccc(CN2C[C@@H](OCc3ccccn3)[C@H]3COC[C@H]32)cc1.O=C(O)C(F)(F)F.O=C(O)C(F)(F)F,Percent Effect,"30.3 µM, […]",38.45%
Cl.O=C1CC2(CCCNC2)C(=O)N1Cc1ccccc1 (stereo not given),Percent Effect,"30 µM, 30.03 µM",10.36%
O=C(O)C(F)(F)F.c1ccc(NC[C@@H]2CCC[C@@H]3CN(Cc4cccnc4)C[C@@H]32)nc1,Percent Effect,"30.3 µM, […]",38.85%
CNS(=O)(=O)CC(=O)NC(C)Cc1ccccc1Br (stereo not given),Percent Effect,"30.3 µM, […]",6.804%
Cc1nc(CO[C@@H]2CN(Cc3cccnc3)[C@@H]3COC[C@@H]32)cs1.O=C(O)C(F)(F)F.O=C(O)C(F)(F)F,Percent Effect,"30.3 µM, […]",21.07%
C[C@@H]1C(=O)NC[C@H]2CN(Cc3ccsc3)C[C@H]21.O=C(O)C(F)(F)F,Percent Effect,"30 µM, 30.03 µM",28.53%
Cc1ccc(N2CCO[C@H]3CN(Cc4ccccn4)C[C@H]32)nn1.O=C(O)C(F)(F)F.O=C(O)C(F)(F)F.O=C(O)C(F)(F)F,Percent Effect,"30.3 µM, […]",63.6%
CCCN1CCC(c2nc3ccc(C)cn3n2)CC1.O=C(O)C(F)(F)F,Percent Effect,"30.3 µM, […]",17.32%
O=C(Cc1cnccn1)N1C[C@H]2CC[C@@H]1CN(Cc1cscn1)C2,Percent Effect,"30.3 µM, […]",50.19%
O=C(C1CCOC1)N1CCC2(CCNCC2)C1 (stereo not given),Percent Effect,"30.3 µM, […]",11.74%
O=C(C[C@@H]1COC[C@H]2CN(Cc3cccnc3)C[C@@H]12)N1CCCC1.O=C(O)C(F)(F)F.O=C(O)C(F)(F)F,Percent Effect,"30.3 µM, […]",-30.89%
CN1C(=O)C2(CCN(CC3CC3)CC2)c2ccccc21.O=C(O)C(F)(F)F,Percent Effect,"30 µM, 30.03 µM",16.21%
CN(C)[C@@H]1CCN(C(=O)Cc2ccc(F)cc2)[C@H]1Cc1ccncc1.O=C(O)C(F)(F)F.O=C(O)C(F)(F)F,Percent Effect,"30.3 µM, […]",29.68%
Cc1cccc(CN2CC[C@@H]3[C@@H]2CCN3C(=O)c2ccoc2C)n1.O=C(O)C(F)(F)F.O=C(O)C(F)(F)F,Percent Effect,"30.3 µM, […]",32.03%
Cc1[nH]c(C2(N)CCCCC2)nc(=O)c1C.Cl,Percent Effect,"30.3 µM, […]",27.19%
Cc1cnc(C(=O)N2C[C@H]3CN(Cc4cccnc4)C[C@H]3C2)cn1.O=C(O)C(F)(F)F.O=C(O)C(F)(F)F,Percent Effect,"30.3 µM, […]",19.7%
Cc1noc(C)c1CN1C[C@@H]2C[C@H](C(=O)NCC3CC3)N(C)[C@@H]2C1.O=C(O)C(F)(F)F.O=C(O)C(F)(F)F,Percent Effect,"30.3 µM, […]",-4.016%
CCN1CC2(CC1=O)CN(Cc1ccccn1)CCN(C(C)=O)C2.O=C(O)C(F)(F)F.O=C(O)C(F)(F)F (stereo not given),Percent Effect,"30.3 µM, […]",0.8966%
O=C(O)C(F)(F)F.O=C(O)C(F)(F)F.c1ccc(CN2CC[C@H]3CO[C@H](CNc4ncccn4)[C@H]3C2)cc1,Percent Effect,"30.3 µM, […]",8.127%
O=C(O)C(F)(F)F.O=C(O)C(F)(F)F.c1cncc(COC[C@H]2CC[C@H]3[C@H](CCN3Cc3cccs3)O2)c1,Percent Effect,"30 µM, 30.03 µM",31.53%
CN(C)C(=O)CN1CC[C@@H]2O[C@@H](COCc3cccnc3)CC[C@@H]21.O=C(O)C(F)(F)F.O=C(O)C(F)(F)F,Percent Effect,"30.3 µM, […]",38.61%
O=C(O)C(F)(F)F.O=C(O)C(F)(F)F.c1cncc(COC[C@H]2CC[C@H]3[C@H](CCN3Cc3nccs3)O2)c1,Percent Effect,"30.3 µM, […]",98.87%
COc1cc(CNC(C)Cn2cccn2)cc(Cl)c1OC.Cl (stereo not given),Percent Effect,30 µM,29.92%
Cc1cc(CN2C[C@@H]3COC[C@]3(CNC(=O)c3ccsc3)C2)no1.O=C(O)C(F)(F)F,Percent Effect,"30.3 µM, […]",18.56%
Cn1cc(CN2CCC3(CCCN3Cc3cccnc3)CC2)cn1.O=C(O)C(F)(F)F.O=C(O)C(F)(F)F.O=C(O)C(F)(F)F,Percent Effect,"30.3 µM, […]",63.2%
Cn1cc(N2CCC3(CCN(Cc4cccnc4)C3)C2=O)cn1.O=C(O)C(F)(F)F.O=C(O)C(F)(F)F (stereo not given),Percent Effect,"30 µM, 30.03 µM",-14.07%
O=C(O)C(F)(F)F.O=C(c1ccc[nH]1)N1CCC2(CCCN2Cc2cccnc2)CC1,Percent Effect,"30.3 µM, […]",12.17%
COCCN1C[C@@H]2[C@@H](OC)CCN(C(=O)Cc3ccccc3)[C@@H]2C1.O=C(O)C(F)(F)F,Percent Effect,"30.3 µM, […]",35.25%
COc1cc(C2SCC(=O)Nc3[nH]ncc32)cc2c1OCO2 (stereo not given),Percent Effect,"30.3 µM, […]",1.862%
COc1cc(C2SCC(=O)Nc3[nH]ncc32)cc(OC)c1OC (stereo not given),Percent Effect,"30.3 µM, […]",56.1%
COc1cc(C2SCC(=O)Nc3[nH]ncc32)c(OC)c2c1OCO2 (stereo not given),Percent Effect,"30.3 µM, […]",8.87%
CC(C)(CNc1ccc(C#N)c(C(F)(F)F)c1)C(N)=O,Percent Effect,"30.3 µM, […]",20.21%
CC(C)NC(=O)[C@H]1C[C@H]2NCCO[C@@H]2C1,Percent Effect,"30.3 µM, […]",20.26%
Cc1cccc(CN2CCN3C[C@H](Oc4cncnc4)C[C@H]3C2)n1.O=C(O)C(F)(F)F.O=C(O)C(F)(F)F,Percent Effect,"30.3 µM, […]",42.71%
CC(C)NC(=O)c1ccc2c(c1)C1(CCN(C)CC1)C(=O)N2.O=C(O)C(F)(F)F,Percent Effect,"30.3 µM, […]",1.546%
Cc1noc([C@@H]2C[C@H]3OCC[C@H]3N(C(C)C)C2)n1.O=C(O)C(F)(F)F,Percent Effect,"30.3 µM, […]",-1.476%
Fc1cccc(CN2C[C@@H]3CN(c4ncccn4)C[C@@H]3C2)c1.O=C(O)C(F)(F)F.O=C(O)C(F)(F)F,Percent Effect,"30.3 µM, […]",8.696%
Cc1cccc(NC(=O)N2CCC(CO)(Nc3ccccc3)CC2)c1,Percent Effect,"30.3 µM, […]",33.34%
CN1CC[C@@H]2OC[C@H](C(=O)N(C)Cc3ccccn3)C[C@@H]2C1.O=C(O)C(F)(F)F.O=C(O)C(F)(F)F,Percent Effect,"30.3 µM, […]",55.09%
O=C(Cc1ccncc1)N1C[C@H]2CC[C@@H]1CN(Cc1cccnc1)C2,Percent Effect,"30.3 µM, […]",24.39%
COc1ncccc1CN1C[C@H]2CCN(C(C)C)C[C@H]2C1.O=C(O)C(F)(F)F.O=C(O)C(F)(F)F,Percent Effect,"30.3 µM, […]",-4.656%
Cc1ccc(CN2C[C@@H]3CCN(Cc4ccncc4)C(=O)[C@H]3C2)s1.O=C(O)C(F)(F)F.O=C(O)C(F)(F)F,Percent Effect,"30.3 µM, […]",7.943%
CC(C)(C)NC(=O)CNc1ccc(C#N)c(C(F)(F)F)c1,Percent Effect,"30.3 µM, […]",3.3%
Oc1cccc2ccc(CN3CCC4(CCNCC4)C3)nc12,Percent Effect,"30.3 µM, […]",61.55%
Cc1ccc(N2CCO[C@H]3CN(Cc4ccncc4)C[C@H]32)nn1.O=C(O)C(F)(F)F.O=C(O)C(F)(F)F.O=C(O)C(F)(F)F,Percent Effect,"30 µM, 30.03 µM",16.14%
O=C(N[C@@H]1CN[C@@H]2CCCO[C@@H]21)c1cscn1.O=C(O)C(F)(F)F,Percent Effect,"30.3 µM, […]",4.147%
Cc1noc(C)c1CN1C[C@@H]2CC(F)(F)C[C@@H]2C1.O=C(O)C(F)(F)F,Percent Effect,"30.3 µM, […]",4.682%
Cc1cc(CN2C[C@@H]3COC[C@]3(CN(C)C)C2)no1.O=C(O)C(F)(F)F.O=C(O)C(F)(F)F,Percent Effect,"30 µM, 30.03 µM",-27.07%
Cl.NC(=O)N1CC2(CCNCC2)c2cc(Cl)ccc21,Percent Effect,"30 µM, 30.03 µM",2.936%
CCCN1CCC[C@]2(CCC(=O)N2Cc2ccncc2)[C@H]1CC.O=C(O)C(F)(F)F.O=C(O)C(F)(F)F,Percent Effect,"30.3 µM, […]",-2.592%
CN(C)C[C@H]1C[C@@H]2CN(Cc3ccoc3)C[C@@H]2O1.O=C(O)C(F)(F)F.O=C(O)C(F)(F)F,Percent Effect,"30.3 µM, […]",4.803%
Cc1cc(CNC2(c3ccccc3)CCCCC2)on1,Percent Effect,"30.3 µM, […]",51.47%
CN(C)C[C@H]1C[C@@H]2CN(Cc3ccco3)C[C@@H]2O1.O=C(O)C(F)(F)F.O=C(O)C(F)(F)F,Percent Effect,"30.3 µM, […]",-9.327%
O=C(O)C(F)(F)F.O=C(O)C(F)(F)F.c1cncc(COC[C@@H]2CCC[C@]23CNCCO3)c1,Percent Effect,"30.3 µM, […]",27.95%
COCCn1cc(C(=O)NCCS(N)(=O)=O)c2ccccc21,Percent Effect,"30.3 µM, […]",59.49%
O=C(O)C(F)(F)F.O=C(O)C(F)(F)F.c1cnc(N2CCCC3(CCN(CC4CC4)C3)C2)nc1 (stereo not given),Percent Effect,"30.3 µM, […]",29.01%
CCCn1cc(C(=O)NCCCC(N)=O)c2ccccc21,Percent Effect,"30.3 µM, […]",41.21%
Cl.Cl.NCC1[C@H]2CN(CCc3ccccc3)C[C@@H]12 (stereo not given in full),Percent Effect,"30 µM, 30.03 µM",31.54%
COCC1CC2(CCN(Cc3cccnc3)CC2)CN1C(C)C (stereo not given),Percent Effect,"30.3 µM, […]",20.26%
CCCn1cc(C(=O)NCCS(N)(=O)=O)c2ccccc21,Percent Effect,"30.3 µM, […]",23.59%
O=C(O)C(F)(F)F.O=C(O)C(F)(F)F.O=C(c1ccco1)N1CCN2C[C@H](OCc3cccnc3)C[C@H]2C1,Percent Effect,"30.3 µM, […]",15.93%
O=C(O)C(F)(F)F.c1cnc(N2CCC3(CCCN(CC4CC4)C3)CC2)nc1,Percent Effect,"30.3 µM, […]",32.8%
O=C(O)C(F)(F)F.c1cnc(N2CCCC3(CCN(CC4CCC4)C3)C2)nc1 (stereo not given),Percent Effect,"30.3 µM, […]",67.66%
N#Cc1ccc(N2CCC(OC3CCOCC3)CC2)cc1Cl,Percent Effect,"30.3 µM, […]",58.7%
COc1ccc(-c2ccccc2CCN)c(OC)c1,Percent Effect,"30.3 µM, […]",75.35%
O=C(O)C(F)(F)F.O=C(O)C(F)(F)F.c1ccc(CO[C@@H]2CN(Cc3nccs3)[C@@H]3COC[C@@H]32)nc1,Percent Effect,"30.3 µM, […]",56.79%
CNC(=O)[C@@H]1[C@H]2CNCCN2C[C@H]1c1ccccc1,Percent Effect,"30.3 µM, […]",3%
Cl.Cl.NC[C@H]1[C@H]2CN(Cc3ccccc3)C[C@@H]12,Percent Effect,"30 µM, 30.03 µM",3.608%
c1ccc(-c2ncc(CN3CCC4(CCNCC4)C3)cn2)cc1,Percent Effect,"30.3 µM, […]",24.37%
CC(C)(O)CNc1ccc(C#N)c(C(F)(F)F)c1,Percent Effect,"30.3 µM, […]",100.1%
c1ccc(CCN2C[C@@H]3OCCN(c4ncccn4)[C@@H]3C2)cc1,Percent Effect,"30.3 µM, […]",6.788%
COc1ncccc1CN1C[C@H]2CCN(c3ncccn3)C[C@H]2C1.O=C(O)C(F)(F)F,Percent Effect,"30.3 µM, […]",28.82%
